Only some compounds are listed: those with a hit (about 1.9% of all), similar ones and a draw of the others.
PP5 inh: PP5 (human) phosphatase inhibition; inhibition, % at 6.7 µM; purified PP5c, OMFP substrate fluorescence; 320,000 tested, 0.18% active;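 active = inhibition above the campaign's mean inhibition across all tested compounds plus 3 SD, cut at about 9.5% in these data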
PP1 counter: blocks human PP1-alpha phosphatase, a PP5 counter-screen; inhibition, % at 6.7 µM; purified PP1alpha, OMFP fluorescence; AID 2235; 320,000 tested, 0.9% active;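 active = inhibition above the mean inhibition of all tested compounds plus 3 SD, computed separately for each screening campaign, cut at about 15% in these data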
Target sequence (P62136 whole entry, looked up): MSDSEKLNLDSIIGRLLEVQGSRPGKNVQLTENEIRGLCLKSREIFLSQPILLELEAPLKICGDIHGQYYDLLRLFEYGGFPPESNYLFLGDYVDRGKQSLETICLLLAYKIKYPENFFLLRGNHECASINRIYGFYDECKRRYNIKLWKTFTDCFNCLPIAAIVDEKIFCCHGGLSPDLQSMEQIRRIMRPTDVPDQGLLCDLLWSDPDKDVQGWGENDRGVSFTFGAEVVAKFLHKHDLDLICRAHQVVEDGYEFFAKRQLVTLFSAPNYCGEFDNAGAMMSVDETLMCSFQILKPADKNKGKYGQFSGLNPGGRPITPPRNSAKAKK
ATG4B inhibitor: inhibitors of human ATG4B cysteine protease | Q9Y4P1 | ATG4B cleavage of LC3-PLA2, NBD-HPC fluorescence, 1 h | inhibition, % at 8.33 µM | 340,000 tested, 0.51% active; in the data active = inhibition above about 40%
Cardio protect: protects H9c2 cardiomyocytes from peroxide injury; protection from H2O2 cell death, % at 20 µM; H2O2 injury protection, ATPLite, 2 h; 360,000 tested, 0.63% active;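 active = compounds giving at least 50% protection of heart cells from peroxide-induced death in the single-dose screen, raw or plate-pattern-corrected value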
ATG4B conf: confirmation of human ATG4B inhibitors. ATG4B protease fluorescent substrate cleavage assay. AID 504757. inhibition, % at 8.33 µM. 320 tested, 92% active. shares compounds with ATG4B inhibitor; in the data active = inhibition above about 39%
PLA2 counter: PLA2 (human) inhibition in ATG4B counter-screen; shares compounds with ATG4B inhibitor; purified PLA2, NBD-C6-HPC fluorescence, 45 min; inhibition, % at 8.33 µM; 1,600 tested, 66% active; in the data active = inhibition above about 50%
Each line names hits and unclear results; the compound was inactive in the other large screens (follow-up assays come after a bar, where shown).

C[C@H](NC(=O)c1nc[nH]c1C(=O)N[C@@H](CCCCNC(=O)OC(C)(C)C)C(=O)OC(C)(C)C)C(=O)OCc1ccccc1	none
CN1CCSc2ccc(C(=O)NCc3cccc(Br)c3)cc21	ATG4B inhibitor 41 | PLA2 counter 57
CCOc1ccc(NS(=O)(=O)c2coc(C(N)=O)c2)cc1	none
COC(=O)c1ccc2nc(-c3ccc(C)cc3)c(CC3CCCCC3)n2c1	none (no result: PP5 inh, PP1 counter, ATG4B inhibitor)
Fc1ccc(CNC(=S)Nc2ccc(Cl)cc2)cc1	ATG4B inhibitor 43 | PLA2 counter 52
COC(=O)c1cccc(NC(=S)NCc2ccco2)c1	none
CC(C)Cc1ccc(CN2C(C)C(=O)N(Cc3cn(Cc4ccco4)nn3)CCS2(=O)=O)cc1 (centres undefined)	none (no result: PP5 inh, PP1 counter, ATG4B inhibitor)
O=C(Nc1ccccc1Cl)c1c(F)c(F)c(F)c(F)c1F	none
CS(=O)(=O)Nc1ccc(-c2cn3cccnc3n2)cc1	none
O=C(NCc1ccccc1Cl)c1ccccc1Oc1ccccc1	ATG4B inhibitor 53 | PLA2 counter inactive
CCCOC(=O)c1c(NC(=O)CCCn2nc([N+](=O)[O-])cc2C)sc(C(=O)OC)c1C	none
COc1nc(Nc2cccc([N+](=O)[O-])c2)nc(OC)n1	none
O=[N+]([O-])c1ccc(NC(=S)NCc2ccc(F)cc2)cc1	ATG4B inhibitor 57 | PLA2 counter 68
CC1CC(C)CN(C(=O)CCNC(=O)Cn2ccc3ccccc3c2=O)C1 (centres undefined)	none
Cc1ccc(S(=O)(=O)Oc2ccccc2/C=C2\SC(=O)NC2=O)cc1	none
Fc1ccc(CNC(=S)NCc2ccccc2)cc1	ATG4B inhibitor 43 | ATG4B conf 71 | PLA2 counter inactive
CCCOC(=O)c1c(NC(=O)CCCn2nc([N+](=O)[O-])c(Cl)c2C)sc(C(=O)OC)c1C	ATG4B inhibitor 62 | PLA2 counter 57
O=C(c1ccc(OC2CCN(Cc3ccc(C(F)(F)F)cc3)CC2)cc1)N1CCCCC1	ATG4B inhibitor 41 | PLA2 counter 51
COc1ccc(OC)c(/C=C2\S/C(=N/NC(=O)c3ccc4ccccc4c3)NC2=O)c1	ATG4B inhibitor 79, Cardio protect 58 | PLA2 counter 83
COC(=O)c1cccc(NC(=S)NCc2ccc(F)cc2)c1	ATG4B inhibitor 42 | PLA2 counter 50
CCCc1cc(C(=O)N(C2CCCCC2)C2CCCCC2)no1	ATG4B inhibitor 60 | PLA2 counter 72
C[C@@]12CCC=C[C@H]1[C@H](c1ccccc1Br)N(Cc1ccccc1)C2=O	ATG4B inhibitor 48 (no result: PP5 inh, PP1 counter) | PLA2 counter 79
CS(=O)(=O)c1ccc(C(=O)Nc2nc(-c3ccco3)c(-c3ccco3)s2)cc1	none (no result: PP5 inh, PP1 counter)
Nc1ccc(S(=O)(=O)Nc2nccc(/C=C/c3ccc(Cl)cc3)n2)cc1	none
O=C(NCc1cccs1)c1cc(-c2ccc(O)cc2)on1	none
COc1cc(/C=C/CN2CCC(Oc3ccc(C(=O)N4CCCC4)cc3)CC2)ccc1O	ATG4B inhibitor 40 (no result: PP5 inh, PP1 counter) | PLA2 counter inactive
Cc1ccc(S(=O)(=O)N2CCN(C(=O)CCC(=O)NCc3cccc(C(F)(F)F)c3)CC2)cc1	ATG4B inhibitor 71 | PLA2 counter 78
CCOc1ccccc1C(=O)N/N=C/c1coc2ccc(C)cc2c1=O	ATG4B inhibitor 65 (no result: PP5 inh, PP1 counter) | PLA2 counter 76
O=c1oc(-c2ccccc2)nc2sc3c(c12)CCC3	ATG4B inhibitor 56 | ATG4B conf 72 | PLA2 counter inactive
CN1CCN(C(=O)c2cc(Br)cn2C)CC1	none
COCCN1CCC(CO)C1 (centres undefined)	none (no result: PP5 inh, PP1 counter)
CCc1ccc(NC(=O)C2CCN(c3c(N4CCCC4)c(=O)c3=O)CC2)cc1	none
CSc1ccc(C=NNc2ccc(S(=O)(=O)Nc3ccccc3C(=O)O)cc2[N+](=O)[O-])cc1	none (no result: PP5 inh, PP1 counter)
FC(F)(F)c1cccc(NC(=S)NNC(=S)NCc2ccccc2)c1	ATG4B inhibitor 42 | PLA2 counter inactive

Assay outcomes (PubChem)
